Results on 7 compounds are retold here after ChEMBL document CHEMBL3988442, “University of Dundee, Small-Polar-MMV Screening Library” (2021).

For some of these results: Entries with a potency or affinity are not part of this list.

Holding throughout (set-up): scale not given: direction of the effect not stated beside the values
The target of assay [1] is Protein translocase subunit SecA (Escherichia coli (strain K12)) (UniProt P10408). Briefly: Assay to Identify E. coli SecA ATPase Inhibitors. Type of assay: functional. The following applies: 30 µM.
The target of assay [2] is T1, Ubiquitin-activating enzyme e1, putative (Leishmania donovani (strain BPK282A1)) (UniProt E9BSI1).
T1 sequence (whole entry): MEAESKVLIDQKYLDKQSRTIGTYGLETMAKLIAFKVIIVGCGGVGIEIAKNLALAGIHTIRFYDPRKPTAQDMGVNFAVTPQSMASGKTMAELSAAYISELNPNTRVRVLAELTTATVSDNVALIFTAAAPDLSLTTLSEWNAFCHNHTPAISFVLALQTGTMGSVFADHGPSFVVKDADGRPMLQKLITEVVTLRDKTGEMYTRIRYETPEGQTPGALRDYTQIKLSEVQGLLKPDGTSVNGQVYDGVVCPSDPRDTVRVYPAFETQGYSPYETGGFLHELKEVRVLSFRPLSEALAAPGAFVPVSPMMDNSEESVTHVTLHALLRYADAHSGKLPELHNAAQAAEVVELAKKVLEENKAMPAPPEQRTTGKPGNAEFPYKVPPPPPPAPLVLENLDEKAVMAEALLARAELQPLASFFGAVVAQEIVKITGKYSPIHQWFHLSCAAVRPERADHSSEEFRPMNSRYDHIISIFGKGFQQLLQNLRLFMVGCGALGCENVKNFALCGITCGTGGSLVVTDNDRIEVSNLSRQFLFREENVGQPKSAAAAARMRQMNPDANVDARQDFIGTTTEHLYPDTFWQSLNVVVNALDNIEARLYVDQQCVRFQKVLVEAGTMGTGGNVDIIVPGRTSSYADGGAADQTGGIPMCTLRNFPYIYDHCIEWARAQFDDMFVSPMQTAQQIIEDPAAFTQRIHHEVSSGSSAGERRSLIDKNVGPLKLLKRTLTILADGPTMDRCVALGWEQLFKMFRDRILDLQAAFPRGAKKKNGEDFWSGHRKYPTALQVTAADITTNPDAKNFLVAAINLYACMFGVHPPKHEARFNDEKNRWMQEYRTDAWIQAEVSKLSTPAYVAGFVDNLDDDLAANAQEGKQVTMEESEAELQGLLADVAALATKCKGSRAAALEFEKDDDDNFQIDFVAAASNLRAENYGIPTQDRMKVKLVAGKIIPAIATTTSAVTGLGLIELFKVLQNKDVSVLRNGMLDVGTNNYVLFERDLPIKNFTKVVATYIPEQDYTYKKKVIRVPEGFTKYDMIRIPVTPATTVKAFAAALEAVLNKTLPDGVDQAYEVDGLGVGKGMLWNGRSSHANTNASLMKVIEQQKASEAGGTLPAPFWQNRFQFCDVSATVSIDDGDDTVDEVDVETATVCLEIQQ
Briefly: Leishmania donovani Ubiquitin Activating Enzyme (LdE1). In kind it is functional. The following applies: 30 µM.

The target in assay [3] is Sialic acid-binding Ig-like lectin 9 (Homo sapiens) (UniProt Q9Y336). Briefly: Hs-Siglec9 ALPHAscreen SOP 20170721. To be noted: 10 µM. On the technique in general: In Alpha technology, singlet oxygen from a donor bead excites a nearby acceptor bead.
For a further assay, the system named is Trypanosoma cruzi. Briefly: Trypanosoma cruzi phosphomannomutase and mannose-1-phosphate guanylyltransferase assay. The following applies: 10 µM. Type of assay: functional.
For assay [4], the target named is T2, Arginase-2, mitochondrial (Homo sapiens) (UniProt P78540).
T2 sequence (whole entry): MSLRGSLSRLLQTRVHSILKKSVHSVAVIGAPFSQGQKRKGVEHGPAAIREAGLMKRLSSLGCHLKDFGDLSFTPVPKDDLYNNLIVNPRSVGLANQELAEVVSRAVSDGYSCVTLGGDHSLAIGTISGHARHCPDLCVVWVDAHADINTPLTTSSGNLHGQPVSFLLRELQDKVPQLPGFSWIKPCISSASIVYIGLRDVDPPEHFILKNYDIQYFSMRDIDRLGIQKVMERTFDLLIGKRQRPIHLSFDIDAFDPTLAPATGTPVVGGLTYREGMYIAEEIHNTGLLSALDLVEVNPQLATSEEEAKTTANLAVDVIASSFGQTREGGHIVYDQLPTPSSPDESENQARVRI
Briefly: in vitro enzyme assay to detect the production of urea directly proportional to the activity of Arginase II. Note: in the data most compounds retested in dose-response had high values. In kind it is functional. The following applies: 33.3 µM.

The target in assay [5] is T3, Proteasome subunit beta (Trypanosoma cruzi) (UniProt O96673).
T3 sequence (whole entry): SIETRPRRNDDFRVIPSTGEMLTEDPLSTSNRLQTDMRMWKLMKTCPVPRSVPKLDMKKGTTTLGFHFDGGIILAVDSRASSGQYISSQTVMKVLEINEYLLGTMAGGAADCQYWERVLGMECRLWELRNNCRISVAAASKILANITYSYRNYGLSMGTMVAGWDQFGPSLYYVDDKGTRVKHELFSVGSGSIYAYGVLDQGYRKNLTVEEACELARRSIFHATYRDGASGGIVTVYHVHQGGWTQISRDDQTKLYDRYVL
Briefly: Trypanosoma cruzi proteasome chymotrypsin-like activity (TcProtChymo) assay. Note: in the data most compounds retested in dose-response had high values. Type of assay: functional. The following applies: 9.37 µM.

For the next assay, the species on record is Homo sapiens. Briefly: To identify inhibition of the IFN signalling (Jak-Stat) pathway via expression of an eGFP reporter gene under the control of an IFN-stimulated response element (ISRE) containing MxA promoter. In kind it is functional. The following applies: 30 µM.
Assay [6] has as its target T4, Tyrosyl-tRNA synthetase, putative (Trypanosoma cruzi (strain CL Brener)) (UniProt Q4DSP6).
T4 sequence (whole entry): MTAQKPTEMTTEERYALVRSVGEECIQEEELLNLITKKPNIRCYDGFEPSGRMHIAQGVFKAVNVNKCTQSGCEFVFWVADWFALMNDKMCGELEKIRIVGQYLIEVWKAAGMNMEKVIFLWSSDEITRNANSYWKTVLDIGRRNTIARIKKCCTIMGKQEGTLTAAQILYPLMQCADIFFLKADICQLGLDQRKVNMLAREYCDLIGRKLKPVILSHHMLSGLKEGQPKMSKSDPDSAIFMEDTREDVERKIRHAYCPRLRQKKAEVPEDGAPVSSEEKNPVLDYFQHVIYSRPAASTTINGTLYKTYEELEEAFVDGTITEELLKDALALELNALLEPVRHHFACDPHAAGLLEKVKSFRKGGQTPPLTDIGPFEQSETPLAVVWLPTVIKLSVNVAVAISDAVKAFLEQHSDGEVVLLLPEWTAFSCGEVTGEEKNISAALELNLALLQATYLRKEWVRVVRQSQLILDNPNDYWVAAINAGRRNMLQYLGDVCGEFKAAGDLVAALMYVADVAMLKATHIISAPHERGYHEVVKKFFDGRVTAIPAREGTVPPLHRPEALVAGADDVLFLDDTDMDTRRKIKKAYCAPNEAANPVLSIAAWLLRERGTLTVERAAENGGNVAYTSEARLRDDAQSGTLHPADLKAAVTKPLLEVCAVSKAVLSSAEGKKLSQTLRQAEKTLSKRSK
Briefly: Trypanosoma cruzi tyrosyl tRNA synthetase (TcYRS) _High Tyrosine SOP. Note: in the data most compounds retested in dose-response had high values. Type of assay: functional. To be noted: 30 µM.

For assay [7], the target named is T4, Tyrosyl-tRNA synthetase, putative (Trypanosoma cruzi (strain CL Brener)). Briefly: Trypanosoma cruzi tyrosyl tRNA synthetase (TcYRS) SOP. In kind it is functional. To be noted: 30 µM.
Assay [8] concerns the target Chromo domain-containing protein 1 (Saccharomyces cerevisiae (strain ATCC 204508 / S288c) (Baker's yeast)) (UniProt P32657). Briefly: ScCHD-1 Enzyme Inhibition Assay. Note: in the data most compounds retested in dose-response had high values. The following applies: 30 µM. Type of assay: functional.

Sequence of Sialic acid-binding Ig-like lectin 9 (Homo sapiens) (Q9Y336 whole entry): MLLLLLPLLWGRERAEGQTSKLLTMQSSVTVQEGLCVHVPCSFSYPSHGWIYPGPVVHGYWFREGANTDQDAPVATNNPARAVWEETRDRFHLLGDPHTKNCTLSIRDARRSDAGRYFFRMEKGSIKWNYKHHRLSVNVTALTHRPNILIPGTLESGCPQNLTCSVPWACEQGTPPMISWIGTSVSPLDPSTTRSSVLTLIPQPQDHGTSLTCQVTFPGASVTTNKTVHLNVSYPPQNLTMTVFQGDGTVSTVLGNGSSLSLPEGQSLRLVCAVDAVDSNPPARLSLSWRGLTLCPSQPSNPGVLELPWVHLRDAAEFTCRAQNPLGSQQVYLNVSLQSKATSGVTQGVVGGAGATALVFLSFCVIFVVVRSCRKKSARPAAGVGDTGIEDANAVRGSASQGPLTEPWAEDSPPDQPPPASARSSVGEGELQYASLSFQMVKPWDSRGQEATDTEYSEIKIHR
Sequence of Protein translocase subunit SecA (Escherichia coli (strain K12)) (P10408 whole entry): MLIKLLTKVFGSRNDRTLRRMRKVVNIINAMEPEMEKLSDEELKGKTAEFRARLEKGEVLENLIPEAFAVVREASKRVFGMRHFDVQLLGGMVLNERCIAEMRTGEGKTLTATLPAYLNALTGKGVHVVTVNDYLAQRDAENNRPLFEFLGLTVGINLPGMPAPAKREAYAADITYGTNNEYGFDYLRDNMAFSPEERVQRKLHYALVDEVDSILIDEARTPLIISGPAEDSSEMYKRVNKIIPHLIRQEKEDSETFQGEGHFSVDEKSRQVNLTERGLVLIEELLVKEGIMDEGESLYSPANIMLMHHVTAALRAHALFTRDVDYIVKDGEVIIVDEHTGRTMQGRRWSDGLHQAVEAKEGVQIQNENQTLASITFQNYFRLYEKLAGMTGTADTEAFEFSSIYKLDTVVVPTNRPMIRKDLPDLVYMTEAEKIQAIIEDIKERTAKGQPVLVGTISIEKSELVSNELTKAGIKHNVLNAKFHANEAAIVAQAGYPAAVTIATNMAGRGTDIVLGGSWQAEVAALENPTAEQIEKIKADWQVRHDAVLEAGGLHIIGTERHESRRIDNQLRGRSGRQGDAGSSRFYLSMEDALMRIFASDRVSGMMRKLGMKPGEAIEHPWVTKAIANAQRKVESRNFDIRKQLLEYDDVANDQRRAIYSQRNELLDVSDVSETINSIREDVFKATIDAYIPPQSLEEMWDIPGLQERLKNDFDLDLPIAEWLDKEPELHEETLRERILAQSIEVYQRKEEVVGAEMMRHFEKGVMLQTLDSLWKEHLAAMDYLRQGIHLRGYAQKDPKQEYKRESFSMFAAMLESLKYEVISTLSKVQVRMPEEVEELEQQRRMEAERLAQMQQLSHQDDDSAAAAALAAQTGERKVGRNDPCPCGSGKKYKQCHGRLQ
Sequence of Chromo domain-containing protein 1 (Saccharomyces cerevisiae (strain ATCC 204508 / S288c) (Baker's yeast)) (P32657 whole entry, the tested form may be a part): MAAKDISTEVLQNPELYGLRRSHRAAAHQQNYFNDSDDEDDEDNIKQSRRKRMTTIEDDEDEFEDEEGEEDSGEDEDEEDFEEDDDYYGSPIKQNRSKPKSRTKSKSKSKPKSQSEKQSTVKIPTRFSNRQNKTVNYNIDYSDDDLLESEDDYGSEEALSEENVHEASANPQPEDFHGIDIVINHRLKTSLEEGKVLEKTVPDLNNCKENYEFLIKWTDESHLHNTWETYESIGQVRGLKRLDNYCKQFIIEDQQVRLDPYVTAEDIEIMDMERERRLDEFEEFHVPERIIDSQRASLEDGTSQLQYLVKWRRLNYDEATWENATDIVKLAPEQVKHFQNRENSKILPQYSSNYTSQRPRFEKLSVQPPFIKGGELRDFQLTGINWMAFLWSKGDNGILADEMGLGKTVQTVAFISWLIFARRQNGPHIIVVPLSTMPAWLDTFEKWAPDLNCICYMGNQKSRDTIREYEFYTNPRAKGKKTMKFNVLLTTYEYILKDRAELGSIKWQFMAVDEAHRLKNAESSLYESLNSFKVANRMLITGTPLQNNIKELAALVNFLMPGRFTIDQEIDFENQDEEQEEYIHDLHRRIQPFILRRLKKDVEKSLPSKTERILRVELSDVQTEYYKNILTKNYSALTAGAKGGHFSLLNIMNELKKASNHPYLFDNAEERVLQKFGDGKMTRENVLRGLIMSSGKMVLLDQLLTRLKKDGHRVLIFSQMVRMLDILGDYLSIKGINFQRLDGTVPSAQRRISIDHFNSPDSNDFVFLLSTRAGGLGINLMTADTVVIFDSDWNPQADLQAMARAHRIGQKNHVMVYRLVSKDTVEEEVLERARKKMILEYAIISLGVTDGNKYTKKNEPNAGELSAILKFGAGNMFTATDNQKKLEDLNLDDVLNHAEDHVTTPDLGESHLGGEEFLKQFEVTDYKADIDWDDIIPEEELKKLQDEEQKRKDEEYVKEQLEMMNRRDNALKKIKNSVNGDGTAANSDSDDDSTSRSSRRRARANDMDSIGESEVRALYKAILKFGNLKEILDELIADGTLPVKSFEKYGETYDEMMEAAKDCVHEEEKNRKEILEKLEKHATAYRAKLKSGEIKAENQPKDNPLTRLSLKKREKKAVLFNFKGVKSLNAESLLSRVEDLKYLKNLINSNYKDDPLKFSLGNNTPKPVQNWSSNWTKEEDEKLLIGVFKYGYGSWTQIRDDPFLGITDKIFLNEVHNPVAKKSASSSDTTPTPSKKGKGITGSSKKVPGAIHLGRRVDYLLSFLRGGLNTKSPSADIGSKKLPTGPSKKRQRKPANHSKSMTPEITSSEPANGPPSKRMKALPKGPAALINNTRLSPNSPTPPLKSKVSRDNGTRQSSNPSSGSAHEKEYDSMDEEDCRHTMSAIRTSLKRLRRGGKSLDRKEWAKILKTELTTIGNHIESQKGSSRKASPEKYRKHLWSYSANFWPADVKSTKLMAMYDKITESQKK

Take `O=C(CCN1CCCN(c2nccs2)CC1)Nc1ccccc1`: the Percent Effect in [1] is -2.89%; in assay [2], 10.7%; in assay [3] it was -7.96%; in the assay on Trypanosoma cruzi, -4.82%; in assay [4], -5.76%; in assay [5], 13.2%. Further, the Percent Effect is 17.4% in the assay listed under Homo sapiens, -0.526% in assay [6], -5.13% in assay [7] and -12% in assay [8].

As for `CC(Cn1cccn1)NC(=O)N1CCN(Cc2cccs2)CC1` (stereo not given), the Percent Effect was -1.74% in assay [1]; 18.7% in [2]; -3.71% in assay [3]; 5.42% in the assay on Trypanosoma cruzi; -3.1% in assay [4]; 17.4% in assay [5]. Further, the Percent Effect in the assay listed under Homo sapiens amounted to 12.5%; in assay [6] it was 2.63%; in [7] it was 12.8%; in [8], 71.3%.

`CC(C)c1nccn1-c1cccc(C2CCCN2S(=O)(=O)N(C)C)n1` (stereo not given): the Percent Effect in [1] is 1.33%; in [2], -17.3%; in assay [3] it was -5.7%; in the assay with Trypanosoma cruzi it was -2.76%; in [4] it was -1.77%; in assay [5], 14.8%. For the same compound, the Percent Effect in the assay filed under Homo sapiens is 39.9%; in assay [6], 4.23%; in assay [7], 10%; in assay [8], -18%.

Take `CN(Cc1nc2c(cnn2C)c(=O)[nH]1)Cc1ccc(F)cc1F`: the Percent Effect in assay [1] is -0.314%; in assay [2] it was 20.5%; in [3], -17.8%; in the assay with Trypanosoma cruzi it was 2.72%; in assay [4], -2.05%; in assay [5], 16.8%. Also, the Percent Effect in the assay listed under Homo sapiens was 3.63%; in assay [6], 7.18%; in assay [7], 25.3%; in assay [8] it was -5.98%.

For `CN(Cc1ccc2c(c1)OCCO2)C(=O)Cn1ccccc1=O`, the Percent Effect is -0.175% in [1]; 13.3% in assay [2]; 1.7% in assay [3]; -5.02% in the assay on Trypanosoma cruzi; 5.76% in [4]; 19.8% in [5]. The Percent Effect in the assay listed under Homo sapiens was 3.52%; in assay [6], 2.63%; in assay [7], 7.69%; in assay [8], -7.25%.

`COCC1CN(CC2CC2)Cc2nn(C)cc21` (stereo not given): the Percent Effect is -8.74% in assay [1]; -1.3% in assay [2]; -2.43% in assay [3]; -6.91% in the assay on Trypanosoma cruzi; 2.02% in [4]; 10.5% in assay [5]. Further, the Percent Effect in the assay listed under Homo sapiens was 4.75%; in [6], 1.58%; in assay [7] it was -5.13%; in assay [8], -3.01%.

Regarding `c1ccc(-n2ncc(CN3CCCC3Cn3cccn3)n2)cc1` (stereo not given), the Percent Effect in assay [1] was -6.8%; in [2], -13%; in [3], 24.4%; with Trypanosoma cruzi, -2.61%; in assay [4] it was -0.205%; in [5], 5.44%. Besides, the Percent Effect in the assay listed under Homo sapiens is 1.65%; in [6], -1.96%; in assay [7], -2.35%; in assay [8], 3.05%.
